Results taken from PubChem BioAssay (NCI).
About 83,000 compounds went through this panel and 20% of them were active in at least one assay; those are over-represented in the sample as a whole.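 Testing used 96-well plates and a 48-hour single-concentration exposure. Example: -40 means 40% of the starting cells died.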 The source made the active and inactive calls. Rule for the calls: active = growth percent below 10; inactive = the rest.

Columns and labels:
Test in all cases: NCI-60 one-dose screen, 48 h (100 = growth as untreated, 0 = no growth, -100 = all killed)
Settings in all cases: 10 µM unless noted
RPMI-8226 leukemia = system: RPMI-8226 leukemia
OVCAR-8 ovarian = system: OVCAR-8 ovarian
OVCAR-5 ovarian = system: OVCAR-5 ovarian
OVCAR-4 ovarian = system: OVCAR-4 ovarian
SK-OV-3 ovarian = system: SK-OV-3 ovarian
IGROV1 ovarian = system: IGROV1 ovarian
OVCAR-3 ovarian = system: OVCAR-3 ovarian
HS 578T breast = system: HS 578T breast
NCI/ADR-RES ovarian = system: NCI/ADR-RES ovarian
T-47D breast = system: T-47D breast
BT-549 breast = system: BT-549 breast
MDA-MB-435 melanoma = system: MDA-MB-435 melanoma
SW-620 colon = system: SW-620 colon
MCF7 breast = system: MCF7 breast
HCT-116 colon = system: HCT-116 colon
HCC-2998 colon = system: HCC-2998 colon
KM12 colon = system: KM12 colon

Measured: growth

O=S(=O)(Nc1ccc(NS(=O)(=O)c2ccccc2)c(Cl)c1)c1ccccc1
inactive: RPMI-8226 leukemia 90.8% | OVCAR-8 ovarian 103% | OVCAR-5 ovarian 108% | OVCAR-4 ovarian 100% | SK-OV-3 ovarian 104% | IGROV1 ovarian 98.6% | OVCAR-3 ovarian 104% | HS 578T breast 103% | NCI/ADR-RES ovarian 100% | T-47D breast 106% | BT-549 breast 105% | MDA-MB-435 melanoma 107% | SW-620 colon 99.1% | MCF7 breast 91.6% | HCT-116 colon 97.6% | HCC-2998 colon 104% | KM12 colon 104%

COc1cc(/C=C/C(=O)c2ccc(O)c(CN3CCN(c4cc5c(cc4F)c(=O)c(C(=O)O)cn5C4CC4)CC3)c2)cc(OC)c1OC
active: RPMI-8226 leukemia -3.9% | HCT-116 colon 7.72%
inactive: OVCAR-8 ovarian 30.8% | OVCAR-5 ovarian 65.5% | OVCAR-4 ovarian 49.8% | SK-OV-3 ovarian 89.2% | IGROV1 ovarian 55% | OVCAR-3 ovarian 14% | HS 578T breast 38.1% | NCI/ADR-RES ovarian 54.6% | T-47D breast 50.4% | BT-549 breast 31.8% | MDA-MB-435 melanoma 28.6% | SW-620 colon 34.8% | MCF7 breast 18.6% | HCC-2998 colon 67.2% | KM12 colon 72%

Nc1ccc(-c2cc3c(Nc4ccc(Oc5cccc(C(F)(F)F)c5)c(Cl)c4)ncnc3s2)cc1
inactive: RPMI-8226 leukemia 53.1% | OVCAR-8 ovarian 73.3% | OVCAR-5 ovarian 93.4% | OVCAR-4 ovarian 77.8% | SK-OV-3 ovarian 83% | IGROV1 ovarian 59.9% | OVCAR-3 ovarian 56.6% | HS 578T breast 83.1% | NCI/ADR-RES ovarian 69.7% | T-47D breast 43.8% | BT-549 breast 73% | MDA-MB-435 melanoma 70.3% | SW-620 colon 101% | MCF7 breast 34.7% | HCT-116 colon 67.9% | HCC-2998 colon 69% | KM12 colon 44.5%

C=C(C)[C@@H]1CC[C@]2(C(N)=O)CC[C@]3(C)[C@H](CC[C@@H]4[C@@]5(C)C/C(=C/c6ccco6)C(=O)C(C)(C)[C@@H]5CC[C@]43C)[C@@H]12
inactive: RPMI-8226 leukemia 84.6% | OVCAR-8 ovarian 93.8% | OVCAR-5 ovarian 101% | OVCAR-4 ovarian 95.8% | SK-OV-3 ovarian 102% | IGROV1 ovarian 101% | OVCAR-3 ovarian 105% | HS 578T breast 95.3% | NCI/ADR-RES ovarian 96.6% | T-47D breast 80% | BT-549 breast 108% | MDA-MB-435 melanoma 98% | SW-620 colon 105% | MCF7 breast 79.8% | HCT-116 colon 83.3% | HCC-2998 colon 117% | KM12 colon 97.6%

COc1cc(/C=C/c2cc(O)c3cc(C(C)=O)c(=O)oc3c2)cc2c1O[C@]1(C)CC[C@@H](O)C(C)(C)[C@H]1C2
inactive: OVCAR-8 ovarian 84.4% | OVCAR-5 ovarian 70.6% | OVCAR-4 ovarian 66.1% | SK-OV-3 ovarian 64.2% | IGROV1 ovarian 53.1% | OVCAR-3 ovarian 84.6% | NCI/ADR-RES ovarian 83.6% | T-47D breast 60% | BT-549 breast 35% | MDA-MB-435 melanoma 21.2% | SW-620 colon 28.4% | HCT-116 colon 44.2% | HCC-2998 colon 67% | KM12 colon 57.6%
active: RPMI-8226 leukemia -22.6% | HS 578T breast 2.8% | MCF7 breast 5.64%

O=C1/C(=C/c2ccc(Cl)cc2)SC(=S)N1CCc1ccc(O)cc1
inactive: RPMI-8226 leukemia 90.6% | OVCAR-8 ovarian 97.6% | OVCAR-5 ovarian 104% | OVCAR-4 ovarian 58.4% | SK-OV-3 ovarian 90.9% | IGROV1 ovarian 14.6% | OVCAR-3 ovarian 98.2% | HS 578T breast 86.1% | NCI/ADR-RES ovarian 98.5% | T-47D breast 54.2% | BT-549 breast 101% | MDA-MB-435 melanoma 92.9% | SW-620 colon 101% | MCF7 breast 114% | HCT-116 colon 102% | HCC-2998 colon 107% | KM12 colon 93.6%

C=CC(=O)Nc1cccc(-c2nc(SC)nc(Nc3ccccc3OC)c2C#N)c1
inactive: RPMI-8226 leukemia 29.7% | OVCAR-8 ovarian 34.5% | OVCAR-5 ovarian 42.9% | SK-OV-3 ovarian 91.8% | IGROV1 ovarian 69.3% | OVCAR-3 ovarian 23.4% | HS 578T breast 16.8% | NCI/ADR-RES ovarian 29.3% | BT-549 breast 57.1% | MDA-MB-435 melanoma 18.7% | SW-620 colon 17.2% | HCC-2998 colon 81.3% | KM12 colon 82.8%
active: OVCAR-4 ovarian -26.4% | T-47D breast 3.01% | MCF7 breast 2.55% | HCT-116 colon 2.91%

CSc1nc(Nc2cccc(NC(=O)/C(C#N)=C/c3c(Cl)cccc3Cl)c2)c(C#N)c(-c2cccc([N+](=O)[O-])c2)n1
inactive: RPMI-8226 leukemia 26.8% | OVCAR-8 ovarian 53.6% | OVCAR-5 ovarian 67.5% | OVCAR-4 ovarian 49.7% | SK-OV-3 ovarian 99.2% | IGROV1 ovarian 29.2% | OVCAR-3 ovarian 31% | HS 578T breast 66.9% | NCI/ADR-RES ovarian 60.5% | T-47D breast 37.6% | BT-549 breast 71.6% | MDA-MB-435 melanoma 43.2% | SW-620 colon 38.1% | MCF7 breast 11.3% | HCT-116 colon 35.6% | HCC-2998 colon 60.8% | KM12 colon 78.3%

COc1cc2nc(N3CCCC3)nc(NCC3CCCCC3)c2cc1OC
active: RPMI-8226 leukemia -38.2% | HS 578T breast -33.5% | T-47D breast -49.9% | MDA-MB-435 melanoma -72.3% | SW-620 colon -41.6% | MCF7 breast -78.8% | HCT-116 colon -65.2% | HCC-2998 colon -60.1%
inactive: OVCAR-8 ovarian 12.1% | OVCAR-5 ovarian 29.1% | OVCAR-4 ovarian 33.2% | SK-OV-3 ovarian 77.4% | IGROV1 ovarian 72.3% | OVCAR-3 ovarian 13.1% | NCI/ADR-RES ovarian 35.3% | BT-549 breast 42.6% | KM12 colon 75.4%
